Compound activity as filed in PubChem.
Sampled rows, rich in hits. Any-hit rate of the full collection: about 3.3%.
Giardia FBPA inh – inhibitors of Giardia lamblia fructose-1,6-bisphosphate aldolase; A8B2U2; purified Giardia FBPA; Potency, µM (top dose mostly 59.6 µM), inactives show at the highest dose activity, negative = inhibition, actives largely listed as inhibitors; 290,000 tested, 0.71% active; AID 2451; further: nearly all actives have a fitted effect of over 55% in size
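40 nM FBPA preincubated 10 min at RT with compound (up to 57.5 uM final), then substrate plus GAPDH/TPI/NAD/arsenate coupling and diaphorase/resazurin added. Fluorescence read after 20 min at RT, 525/598 nm.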
Tb PYK inh – T. brucei pyruvate kinase inhibition; Q57TT1; TbPYK enzyme, Kinase-Glo Plus ATP luminescence, 45 min; Potency, µM (highest dose often 76.8 µM), inactives show at the highest dose activity, negative = inhibition, actives largely listed as inhibitors; 410,000 tested, 0.12% active; AID 624173; further: nearly all actives have a fitted effect of over 50% in size
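Activity of T. brucei pyruvate kinase was followed by Kinase-Glo Plus luminescence after the enzyme reacted 45 min at room temperature with 130 uM ADP (final) and substrate. Test compounds were added before ADP at multiple concentrations.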
RE007 growth inh – less growth of the S. pombe RE007 Vpr strain; S. pombe RE007 Vpr strain, BacTiter-Glo ATP luminescence, 24 h; Potency, µM (titrated, usually from 92.2 µM), inactives show top-dose activity change, negative = less growth, usual class: inhibitors; 360,000 tested, 0.21% active; AID 651644; active means well fitted falling curve with a large enough effect; inconclusive means small, poorly fitted or top-dose-only effect; inactive means no such curve, though single readings can be large or run the other way; further: nearly all actives have a fitted effect of over 50% in size
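Fission yeast RE007 carrying one integrated HIV-1 vpr copy, seeded at OD 0.01 in PMG+AL medium with 23 nL pinned compound. Grown 24 h at 30 degrees; viability read by BacTiter-Glo luminescence after 5 min.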
Sm TGR inh – S. mansoni TGR enzyme inhibition; Q962Y6; purified TGR, DTNB reduction, TNB absorbance 405 nm; Potency, µM (top dose mostly 114 µM), for the others: at the top dose activity change, negative = inhibition, hits mostly inhibitors; 360,000 tested, 3% active; AID 485364; further: nearly all actives have a fitted effect of over 60% in size
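TGR 20 nM + NADPH 100 uM (dispensed conc.), cpd preinc 15 min RT; start with NADPH (500 uM addition) then DTNB (15 mM addition). Kinetic TNB absorbance, 405 nm filter. Four-parameter Hill fit across titration.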
LmPK inhibitor – inhibitors of Leishmania mexicana pyruvate kinase; Q27686; AID 1721; 290,000 tested, 0.37% active; purified LmPK, Kinase-Glo ATP luminescence, 1 h; Potency, µM (top dose mostly 57.5 µM), without a hit: top-dose activity change, negative = inhibition, most hits filed as inhibitors
Target sequence (Q27686 whole entry, looked up): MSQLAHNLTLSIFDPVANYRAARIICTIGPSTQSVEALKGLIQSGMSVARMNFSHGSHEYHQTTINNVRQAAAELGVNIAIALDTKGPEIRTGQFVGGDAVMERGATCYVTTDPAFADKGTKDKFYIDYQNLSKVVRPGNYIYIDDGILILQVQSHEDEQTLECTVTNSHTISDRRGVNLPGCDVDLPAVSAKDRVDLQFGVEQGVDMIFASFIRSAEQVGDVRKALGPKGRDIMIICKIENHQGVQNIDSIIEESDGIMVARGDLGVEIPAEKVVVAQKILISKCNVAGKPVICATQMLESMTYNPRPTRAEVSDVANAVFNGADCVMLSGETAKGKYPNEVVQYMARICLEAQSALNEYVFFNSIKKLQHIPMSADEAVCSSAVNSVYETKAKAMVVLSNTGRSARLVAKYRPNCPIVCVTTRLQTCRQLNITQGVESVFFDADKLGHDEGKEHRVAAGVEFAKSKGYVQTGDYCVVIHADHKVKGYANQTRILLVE
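ATP generated from ADP (0.1 mM) and PEP (0.5 mM) by 0.1 nM LmPK over 1 h at room temperature (pH 7.2 imidazole buffer) was detected by coupled luciferase luminescence. Values were normalized to uninhibited and no-enzyme wells.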
* hit, by the source's call; ? = inconclusive; . = no result given; [ ] = dose if it differs, or a comment. Unless noted, the call rests on the fitted dose curve; in most records, active means well fitted curve in the direction sought with a large enough effect; inconclusive means small, poorly fitted or top-dose-only effect, or another doubt; inactive means no such curve, though single readings can be large; an effect the other way counts as inactive or inconclusive. On the % scale 0 is the no-effect control and ±100 the full control effect; potency means the concentration at half of the fitted maximal effect.

SMILES	Giardia FBPA inh	Tb PYK inh	RE007 growth inh	Sm TGR inh	LmPK inhibitor
CCCCN(C(=O)C1CCCC1)c1c(N)n(CC(C)C)c(=O)[nH]c1=O	.	-2%	-5%	32µM*	.
O=c1c2ccccc2[nH]c(=S)n1-c1ccc(Br)cc1	4%	0%	6%	-10%	8%
CCN(CC)C(=O)CSc1nc(-c2ccc(C)cc2)nc2c1Cc1c(CO)cnc(C)c1O2	.	0%	.	20µM*	.
CC1CCN(C(=O)COC(=O)/C=C/c2ccco2)CC1	.	-4%	-3%	.	.
Cc1ccccc1NC(=S)NNC(=O)c1ccncc1	0%	3%	8%	.	-14%
O=C(C1=C[C@@H](c2csc3ccccc23)C[C@@H](OCc2ccc(CO)cc2)O1)N1CCN(Cc2ccccc2)CC1	-13%	2%	-3%	35µM*	-2%
Cn1cnc(C(=O)N2CCN(C(=O)OC(C)(C)C)CC2)c1C(=O)N1CCN(C(=O)OC(C)(C)C)CC1	.	4%	2%	22µM*	.
N#CCC(=O)Nc1ccc(C(=O)OCC(=O)c2ccc3c(c2)OCO3)cc1	.	-4%	-2%	-5%	.
CCN1CCC(N2CCN(c3ccc(Cl)cc3)CC2)CC1	-6%	0%	1%	-6%	-4%
Cc1ccc(-c2nc(-c3ccccn3)no2)cc1	6%	?	16µM*	5%	2.8µM*
COc1ccc(Cc2nnc(SCC(=O)NC(C)c3ccccc3)o2)cc1 (configuration not stated)	-1%	-7%	8%	-11%	0%
CCC(C)C(NC(N)=O)C(=O)Nc1ccc(C)c(Cl)c1 (configuration not stated)	0%	-14%	.	-7%	2%
CCN(C(=O)CSc1nc(C)cc(=O)[nH]1)C1CCCCC1	.	1%	-10%	.	.
Cc1ccc2nc(Nc3ccc(Cl)cc3)c3nncn3c2c1	17%	6%	?	-1%	2%
O=C(CSc1nc2ccccc2c2nc3ccccc3n12)NCc1ccco1	-4%	6%	0%	8.9µM*	5%
Nc1ccc2c(c1)OC1(CCCCC1)O2	?	-9%	-4%	14µM*	-1%
O=C(c1cnn2c(C(F)(F)F)cc(-c3ccco3)nc12)N1CCCCCC1	1%	2%	-8%	?	3%
Cc1ccc(OCCC(=O)OCC(=O)N2c3ccccc3CC2C)cc1 (configuration not stated)	3%	-2%	-17%	-6%	4%
Cc1ccc(C(=O)NC(=S)NCc2cccnc2)c(C)c1	9%	-1%	7%	45µM*	5%
O=C(/C=C/[C@H]1O[C@@H](n2ccc(=O)[nH]c2=O)[C@H](O)[C@@H]1O)NCc1ccc2c(c1)OCO2	.	-2%	0%	.	.
COCCn1nnnc1C(c1ccc(O)c(OC)c1)N1CCc2ccccc2C1 (configuration not stated)	?	-24%	19%	0.35µM*	20%
Cc1cc(C)nc(-n2cc(C(=O)c3cc(F)ccc3O)cn2)n1	-17%	-14%	-22%	-6%	-2%
N/C(=N\NS(=O)(=O)c1ccccc1)c1ccccn1	.	2%	54%	.	.
CCOC(=O)NNC1CC(=O)N(c2ccc(OC)cc2)C1=O (configuration not stated)	-2%	0%	-1%	0%	-10%
CCN1CCN(CC(=O)c2cc(Cl)ccc2Cl)CC1	-3%	-4%	6%	18µM*	-3%
SMILES	Giardia FBPA inh	Tb PYK inh	RE007 growth inh	Sm TGR inh	LmPK inhibitor
Cc1ccc(O)c(N=Cc2ccc(C)s2)c1	?	0%	?	1%	-4%
CCCCCCc1c(O)nc(SCCN2CCOCC2)[nH]c1=O	-15%	4%	1%	.	3%
CCC(C(=O)NCCc1cc(OC)ccc1OC)n1nc(C)c2sc3ccccc3c2c1=O (configuration not stated)	.	1%	.	1%	.
O=C(c1ccccc1)C(CCC(CN1CCOCC1)C(=O)c1ccccc1)CN1CCOCC1 (configuration not stated)	-11%	-6%	5%	8.9µM*	-1%
COc1ccc(CNC2CCCc3ccccc32)cc1OC (configuration not stated)	-24%	33%	-4%	-13%	-9%
O=C(/C=C/c1ccc(Cl)cc1)c1cccnc1	-5%	-10%	28µM*	14µM*	-4%
COc1cccc(CN2CCC(n3nccc3NC(=O)CCCc3ccccc3)CC2)c1O	.	-10%	-2%	8.9µM*	-7%
CCc1nc2sc3ccccc3c(=O)c2c(=O)n1CCOC	0%	5%	11%	-15%	4%
Cc1cccc(C)c1-n1nnnc1C(c1ccccc1)N1CCC2(CC1)C(=O)NCN2c1ccccc1 (configuration not stated)	.	3%	-7%	.	.
c1coc(-c2ccc3ncnc(NCc4cccs4)c3c2)c1	.	.	.	32µM*	.
COc1ccc(N=C2NC(=O)/C(=C\c3ccco3)S2)cc1	-4%	0%	-21%	28µM*	-1%
Cc1ccc(-c2cc(C(=O)Nc3ccccn3)c3ccccc3n2)o1	-25%	-33%	8%	18µM*	-4%
CN1C(=O)C(CC(=O)Nc2ccc(Cl)cc2)N(Cc2ccco2)C1=S (configuration not stated)	-5%	-8%	6%	10µM*	1%
Cc1ccc(C(=O)NC2CCCCCC2)cc1N1CCCC1=O	9%	1%	2%	2%	-2%
CCCCCCCCOC(=O)C1=C(C)Nc2nnnn2C1c1cccs1 (configuration not stated)	-18%	-24%	32µM*	3%	0%
N/C(=N\OC(=O)c1cccs1)c1ccccc1	-6%	?	?	-1%	13µM*
CCOC(=O)N1CC=C2C(C#N)=C(N)C(C#N)(C#N)[C@H](c3cccs3)C2C1 (some centres not stated)	-10%	-2%	8%	-22%	4%
CCCCN(CCCNC(=O)C1CCCN(S(=O)(=O)CCC)C1)Cc1ccccc1 (configuration not stated)	-1%	2%	-13%	-2%	4%
O=C(O)C1Cc2ccccc2-c2ccccc2C1	1%	1%	3%	-3%	3%
O=[N+]([O-])/C(C(Cl)=C(Cl)Cl)=C(\Sc1ccccc1)N1CCCCC1	-6%	2%	-14%	13µM*	10%
Fc1ccc(C2Nc3cccc4cccc(c34)N2)cc1	-29%	-9%	7%	18µM*	0%
O=C(CN1CC[C@@]2(O)CCCC[C@H]2[C@@H]1c1ccc(F)cc1)NCc1ccco1	0%	2%	54%	40µM*	0%
CN(CCc1ccccc1)C(=O)c1ccc(NC(=O)Cc2cccc(NC(=O)C3CCN(C(=O)CCc4ccccc4)CC3)c2)cc1	.	0%	3%	.	.
